The supplement of paper PMC7156485

Columns and labels:
Conditions in all cases: concentration: 10 µM; 24 h
[1] = tested on: HCC1569; experiment: cell number relative to DMSO (% of DMSO); higher = more cells (less growth inhibition / toxicity)
In short: (§1)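 Treatment: HCC1569 and TDF cells, 800 per well in 384-well plates with RPMI and 10% FBS, were given compounds at 10 µM for 24 h at 37 °C, in triplicate. Readout: after 3.7% formaldehyde fixation, cells were stained with a rabbit anti-H1.0 antibody, an AlexaFluor 647 secondary and DAPI. Reported values are H1.0 nuclear intensity or cell number as percent of the plate control, taken as the median of replicates, with positional smoothing for HCC1569.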

[2] = tested on: TDF; experiment: as above
In short: as §1

[3] = tested on: TDF; experiment: H1.0 immunofluorescence intensity relative to DMSO (% of DMSO); higher = stronger H1.0 induction, active = 120 or more
In short: as §1

[4] = tested on: HCC1569; experiment: H1.0 immunofluorescence intensity relative to DMSO (% of DMSO); higher = stronger H1.0 induction, active = 140 or more
In short: as §1
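Throughout, for H1.0 immunofluorescence intensity relative to DMSO: TDF is a line of transformed human dermal fibroblasts of mesenchymal origin.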
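Throughout, for cell number relative to DMSO: TDF denotes transformed human dermal fibroblasts of mesenchymal origin.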

## CC1CC(C)C(=O)C(C(O)CC2CC(=O)NC(=O)C2)C1 (centres undefined) [Cycloheximide]
[1]
  cell number: 64.3
[2]
  cell number: 41.7
[3]
  H1.0 immunofluorescence intensity: 110 (inactive)
[4]
  H1.0 immunofluorescence intensity: 139 (inactive)

## CCN1CC2(COC)CCC(O)C34C5CC6C(OC)CC(O)(C(CC23)C14)C5C6OC(C)=O (centres undefined) [Condelphine]
[1]
  cell number: 101
[2]
  cell number: 105
[3]
  H1.0 immunofluorescence intensity: 98.6 (inactive)
[4]
  H1.0 immunofluorescence intensity: 102 (inactive)

## CC12CCC3C(CCC4=CC(=O)CCC43C)C1CCC2=O (centres undefined) [4-Androstene-3,17-dione]
[1]
  cell number: 95.3
[2]
  cell number: 113
[3]
  H1.0 immunofluorescence intensity: 101 (inactive)
[4]
  H1.0 immunofluorescence intensity: 90 (inactive)

## CS(=O)(=O)O.Cc1c(C(=O)c2cccc3ccccc23)c2cccc3c2n1C(CN1CCOCC1)CO3 (stereo not drawn) [( R)-(+)-WIN 55,212-2 mesylate]
[1]
  cell number: 72.8
[2]
  cell number: 53.4
[3]
  H1.0 immunofluorescence intensity: 131 (active)
[4]
  H1.0 immunofluorescence intensity: 209 (active)

## CC(O)C(C)OC(=O)C1CC2c3cccc4c3c(cn4C(C)C)CC2N(C)C1.O=C(O)C=CC(=O)O (centres undefined) [LY-53,857 maleate]
[1]
  cell number: 107
[2]
  cell number: 107
[3]
  H1.0 immunofluorescence intensity: 96.5 (inactive)
[4]
  H1.0 immunofluorescence intensity: 90.5 (inactive)

## CS(=O)(=O)O.Oc1ccc2c3c1OC1c4oc5ccccc5c4CC4(O)C(C2)N(CC2CC2)CCC314 (centres undefined) [Naltriben methanesulfonate]
[1]
  cell number: 98.1
[2]
  cell number: 105
[3]
  H1.0 immunofluorescence intensity: 92.4 (inactive)
[4]
  H1.0 immunofluorescence intensity: 105 (inactive)

## Cl.Oc1cc2c(cc1O)C1c3ccccc3CNC1CC2 (centres undefined) [Dihydrexidine hydrochloride]
[1]
  cell number: 96.3
[2]
  cell number: 118
[3]
  H1.0 immunofluorescence intensity: 82.7 (inactive)
[4]
  H1.0 immunofluorescence intensity: 103 (inactive)

## CC(N)Cc1c[nH]c2ccc(OCc3cccs3)cc12.Cl (centres undefined)
[1]
  cell number: 102
[2]
  cell number: 115
[3]
  H1.0 immunofluorescence intensity: 87.9 (inactive)
[4]
  H1.0 immunofluorescence intensity: 92.8 (inactive)

## Cl.Oc1ccc2c3c1OC1c4[nH]c5ccccc5c4CC4(O)C(C2)N(CC2CC2)CCC314 (centres undefined) [Naltrindole hydrochloride]
[1]
  cell number: 101
[2]
  cell number: 99.3
[3]
  H1.0 immunofluorescence intensity: 96.4 (inactive)
[4]
  H1.0 immunofluorescence intensity: 114 (inactive)

## CC1=CC2c3cccc4[nH]cc(c34)CC2N(C)C1 (centres undefined) [Agroclavine]
[1]
  cell number: 100
[2]
  cell number: 103
[3]
  H1.0 immunofluorescence intensity: 95.3 (inactive)
[4]
  H1.0 immunofluorescence intensity: 98.1 (inactive)

## CCCCCCCCCCCCCCCCOCC(COP(=O)([O-])OCC[N+](C)(C)C)OC(C)=O (stereo not drawn) [Enantio-PAF C16]
[1]
  cell number: 100
[2]
  cell number: 106
[3]
  H1.0 immunofluorescence intensity: 93.7 (inactive)
[4]
  H1.0 immunofluorescence intensity: 94 (inactive)

## CCCC(=O)OC1C(C)C2(O)C(C=C(CO)CC3(O)C(=O)C(C)=CC32)C2C(C)(C)C12OC(=O)CCC (centres undefined) [Phorbol 12,13-dibutyrate]
[1]
  cell number: 89.5
[2]
  cell number: 74.2
[3]
  H1.0 immunofluorescence intensity: 123 (active)
[4]
  H1.0 immunofluorescence intensity: 157 (active)

## CC1OC(=O)C2CC3CCCCC3C(C=CC3CCCC(C)N3C)C12 (single isomer, unassigned; (+)) [(+)-Himbacine]
[1]
  cell number: 102
[2]
  cell number: 112
[3]
  H1.0 immunofluorescence intensity: 91 (inactive)
[4]
  H1.0 immunofluorescence intensity: 109 (inactive)

## Cl.NCCc1ccc(O)cc1 [4-Hydroxyphenethylamine hydrochloride]
[1]
  cell number: 96.2
[2]
  cell number: 100
[3]
  H1.0 immunofluorescence intensity: 96.7 (inactive)
[4]
  H1.0 immunofluorescence intensity: 100 (inactive)

## CCN1CC2(COC)C(O)CC(OC)C34C5CC6(O)C(OC)C(O)C(OC(C)=O)(C5C6OC(=O)c5ccccc5)C(C(OC)C23)C14 (centres undefined) [Aconitine]
[1]
  cell number: 99.9
[2]
  cell number: 97.3
[3]
  H1.0 immunofluorescence intensity: 96.5 (inactive)
[4]
  H1.0 immunofluorescence intensity: 94.5 (inactive)

## COC1=C(OC)C(=O)C(=C2C(C)=C(C(=O)O)NC(c3ccc4c(n3)C(=O)C(N)=C(OC)C4=O)=C2N)C=C1 [Streptonigrin]
[1]
  cell number: 41.2
[2]
  cell number: 5.53
[3]
  H1.0 immunofluorescence intensity: 171 (active)
[4]
  H1.0 immunofluorescence intensity: 128 (inactive)

## O=P1(NCCCl)OCCCN1CCCl (centres undefined) [Ifosfamide]
[1]
  cell number: 103
[2]
  cell number: 105
[3]
  H1.0 immunofluorescence intensity: 97.2 (inactive)
[4]
  H1.0 immunofluorescence intensity: 112 (inactive)

## NCCc1c[nH]c2ccc(C(N)=O)cc12.O=C(O)C=CC(=O)O [5-Carboxamidotryptamine maleate]
[1]
  cell number: 100
[2]
  cell number: 103
[3]
  H1.0 immunofluorescence intensity: 91.3 (inactive)
[4]
  H1.0 immunofluorescence intensity: 87.6 (inactive)

## c1ccc2c3c([nH]c2c1)CNCC3 [Noreleagnine]
[1]
  cell number: 103
[2]
  cell number: 108
[3]
  H1.0 immunofluorescence intensity: 92.6 (inactive)
[4]
  H1.0 immunofluorescence intensity: 88.4 (inactive)

## CCCC[N+]1(C)C2CC(OC(=O)C(CO)c3ccccc3)CC1C1OC12.[Br-] (centres undefined) [Scopolamine N-butylbromide]
[1]
  cell number: 99.1
[2]
  cell number: 111
[3]
  H1.0 immunofluorescence intensity: 93.6 (inactive)
[4]
  H1.0 immunofluorescence intensity: 88.1 (inactive)

## CN(C)C1C(=O)C(C(N)=O)=C(O)C2(O)C(=O)C3=C(O)c4c(O)cccc4C(C)(O)C3CC12 (centres undefined) [Tetracycline]
[1]
  cell number: 104
[2]
  cell number: 109
[3]
  H1.0 immunofluorescence intensity: 101 (inactive)
[4]
  H1.0 immunofluorescence intensity: 95.2 (inactive)
